Common to all, as to test: DAPPL (digital affinity profiling via proximity ligation, sequencing); 10 mM Tris-HCl pH 7.5, 50 mM NaCl, 1 mM DTT, 4% glycerol, room temperature, 30 min; GST-TFs on glutathione beads, 16-mer random dsDNA library, 0.1% formaldehyde crosslink after washing; high values mean tight binding
In assay [1] the target is T1, FEV (Homo sapiens, UniProt Q99581 1-238).
T1 sequence: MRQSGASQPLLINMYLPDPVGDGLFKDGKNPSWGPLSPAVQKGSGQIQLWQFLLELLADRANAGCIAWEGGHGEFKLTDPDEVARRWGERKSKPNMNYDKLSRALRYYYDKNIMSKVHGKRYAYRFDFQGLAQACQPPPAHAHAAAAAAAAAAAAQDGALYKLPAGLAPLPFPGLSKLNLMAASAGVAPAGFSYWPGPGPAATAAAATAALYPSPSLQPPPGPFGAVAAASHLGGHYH
The following applies: protein: recombinant; tags: N-terminal GST; dsDNA, one strand shown. In short, it runs like this: (§1)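 Each value of binding signal is a hexamer's read frequency for a factor divided by the same hexamer's frequency in the tag-only sample. Barcoded, bead-captured GST fusions of human transcription factors made in yeast were pooled with that sample and incubated with 200 nmole of a random double-stranded 16-mer DNA library in Tris/NaCl/DTT/glycerol buffer at room temperature for 30 min. Washing, 0.1% formaldehyde crosslinking, proximity ligation, PCR and Illumina NextSeq500 sequencing followed.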

Assay [2] addresses ETV5 (Homo sapiens, UniProt P41161 1-510). The following applies: protein: recombinant; tags: N-terminal GST; dsDNA, one strand shown. A digest of the protocol: as §1
In assay [3] the target is HSF1 (Homo sapiens, UniProt Q00613 1-529). The following applies: protein: recombinant; tags: N-terminal GST; chain copies: 3; dsDNA, one strand shown. A digest of the protocol: as §1
The target of assay [4] is T2, SPIC (Homo sapiens, UniProt Q8N5J4 1-248).
T2 sequence: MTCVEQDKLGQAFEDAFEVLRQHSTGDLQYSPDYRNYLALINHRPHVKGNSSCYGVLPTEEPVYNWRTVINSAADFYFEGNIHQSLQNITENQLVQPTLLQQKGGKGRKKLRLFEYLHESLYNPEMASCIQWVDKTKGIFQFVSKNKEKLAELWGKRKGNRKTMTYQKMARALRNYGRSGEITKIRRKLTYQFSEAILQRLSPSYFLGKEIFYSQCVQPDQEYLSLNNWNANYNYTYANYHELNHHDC
The following applies: protein: recombinant; tags: N-terminal GST; dsDNA, one strand shown. A digest of the protocol: as §1

In assay [5] the target is ELF4 (Homo sapiens, UniProt Q99607 1-663). The conditions noted are these: protein: recombinant; tags: N-terminal GST; dsDNA, one strand shown. In short, it runs like this: as §1
The target of assay [6] is T3, ELK4 (Homo sapiens, UniProt P28324-2 1-405).
T3 sequence: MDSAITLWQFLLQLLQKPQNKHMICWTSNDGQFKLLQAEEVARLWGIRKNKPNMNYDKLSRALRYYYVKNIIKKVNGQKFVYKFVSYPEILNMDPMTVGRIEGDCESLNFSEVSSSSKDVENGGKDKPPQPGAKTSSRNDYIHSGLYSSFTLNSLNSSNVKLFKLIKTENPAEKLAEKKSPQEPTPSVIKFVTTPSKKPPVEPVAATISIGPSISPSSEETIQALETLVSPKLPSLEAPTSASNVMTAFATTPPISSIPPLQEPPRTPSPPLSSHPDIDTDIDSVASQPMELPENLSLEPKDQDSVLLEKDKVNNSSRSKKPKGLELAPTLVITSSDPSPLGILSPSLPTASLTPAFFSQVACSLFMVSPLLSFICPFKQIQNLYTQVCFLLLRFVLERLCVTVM
The conditions noted are these: protein: recombinant; tags: N-terminal GST; dsDNA, one strand shown. A digest of the protocol: as §1

Assay [7] has as its target T4, ETV2 (Homo sapiens, UniProt O00321 1-342).
T4 sequence: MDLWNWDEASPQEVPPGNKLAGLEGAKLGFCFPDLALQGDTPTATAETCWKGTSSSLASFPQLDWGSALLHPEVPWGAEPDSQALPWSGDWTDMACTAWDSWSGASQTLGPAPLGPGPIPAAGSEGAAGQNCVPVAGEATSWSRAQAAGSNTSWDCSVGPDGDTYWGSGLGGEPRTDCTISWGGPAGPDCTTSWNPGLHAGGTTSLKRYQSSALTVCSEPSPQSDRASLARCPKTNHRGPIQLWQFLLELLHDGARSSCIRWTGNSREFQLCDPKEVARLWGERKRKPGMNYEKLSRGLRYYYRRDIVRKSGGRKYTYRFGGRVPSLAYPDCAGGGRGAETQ
The conditions noted are these: protein: recombinant; tags: N-terminal GST; dsDNA, one strand shown. A digest of the protocol:
as §1

In assay [8] the target is T5, ELF3 (Homo sapiens, UniProt P78545 1-371).
T5 sequence: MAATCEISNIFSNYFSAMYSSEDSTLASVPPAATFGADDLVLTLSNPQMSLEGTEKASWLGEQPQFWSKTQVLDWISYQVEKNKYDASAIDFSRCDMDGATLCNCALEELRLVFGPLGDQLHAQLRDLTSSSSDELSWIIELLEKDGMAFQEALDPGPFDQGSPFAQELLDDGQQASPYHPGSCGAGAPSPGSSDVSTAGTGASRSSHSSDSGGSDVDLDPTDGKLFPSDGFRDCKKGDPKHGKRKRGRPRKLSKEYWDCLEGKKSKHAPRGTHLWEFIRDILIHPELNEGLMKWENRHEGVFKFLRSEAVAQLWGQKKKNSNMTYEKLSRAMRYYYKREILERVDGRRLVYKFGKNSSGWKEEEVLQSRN
The following applies: protein: recombinant; tags: N-terminal GST; dsDNA, one strand shown. A digest of the protocol:
as §1

Assay [9] addresses CRX (Homo sapiens, UniProt O43186 1-299). The conditions noted are these: protein: recombinant; tags: N-terminal GST; dsDNA, one strand shown. In short, it runs like this:
as §1

The target of assay [10] is ETV1 (Homo sapiens, UniProt P50549 1-477). The following applies: protein: recombinant; tags: N-terminal GST; dsDNA, one strand shown. A digest of the protocol: as §1
Assay [11] deals with T6, ERF (Homo sapiens, UniProt P50548 1-548).
T6 sequence: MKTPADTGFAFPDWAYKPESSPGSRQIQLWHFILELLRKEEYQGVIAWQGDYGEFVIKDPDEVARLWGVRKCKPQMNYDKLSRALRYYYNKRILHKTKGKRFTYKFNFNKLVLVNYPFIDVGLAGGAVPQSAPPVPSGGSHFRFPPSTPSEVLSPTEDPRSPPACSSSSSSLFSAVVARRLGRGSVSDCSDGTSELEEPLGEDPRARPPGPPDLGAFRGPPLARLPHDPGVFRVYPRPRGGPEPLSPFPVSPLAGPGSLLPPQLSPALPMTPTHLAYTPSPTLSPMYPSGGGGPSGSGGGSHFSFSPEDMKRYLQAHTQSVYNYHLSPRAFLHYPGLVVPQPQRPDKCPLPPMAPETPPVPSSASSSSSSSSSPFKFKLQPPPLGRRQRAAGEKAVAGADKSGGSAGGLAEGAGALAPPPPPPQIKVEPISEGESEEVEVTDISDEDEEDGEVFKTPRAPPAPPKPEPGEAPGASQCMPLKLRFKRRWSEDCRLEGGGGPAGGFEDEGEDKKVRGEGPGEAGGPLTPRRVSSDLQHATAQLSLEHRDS
The conditions noted are these: protein: recombinant; tags: N-terminal GST; dsDNA, one strand shown. In short, it runs like this: as §1

Assay [12] addresses T7, ETV3L (Homo sapiens, UniProt Q6ZN32 1-361).
T7 sequence: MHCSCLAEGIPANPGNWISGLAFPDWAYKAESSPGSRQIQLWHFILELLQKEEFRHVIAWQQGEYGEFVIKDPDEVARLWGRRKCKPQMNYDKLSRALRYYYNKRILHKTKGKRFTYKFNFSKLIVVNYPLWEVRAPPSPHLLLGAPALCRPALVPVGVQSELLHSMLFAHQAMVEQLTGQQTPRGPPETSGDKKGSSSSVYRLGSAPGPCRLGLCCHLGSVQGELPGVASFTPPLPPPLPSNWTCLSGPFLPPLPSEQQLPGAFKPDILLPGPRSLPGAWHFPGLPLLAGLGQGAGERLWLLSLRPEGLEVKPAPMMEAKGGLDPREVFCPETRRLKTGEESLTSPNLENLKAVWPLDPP
The conditions noted are these: protein: recombinant; tags: N-terminal GST; dsDNA, one strand shown. In short, it runs like this:
as §1

Assay [13] has as its target T8, ETS2 (Homo sapiens, UniProt P15036 1-469).
T8 sequence: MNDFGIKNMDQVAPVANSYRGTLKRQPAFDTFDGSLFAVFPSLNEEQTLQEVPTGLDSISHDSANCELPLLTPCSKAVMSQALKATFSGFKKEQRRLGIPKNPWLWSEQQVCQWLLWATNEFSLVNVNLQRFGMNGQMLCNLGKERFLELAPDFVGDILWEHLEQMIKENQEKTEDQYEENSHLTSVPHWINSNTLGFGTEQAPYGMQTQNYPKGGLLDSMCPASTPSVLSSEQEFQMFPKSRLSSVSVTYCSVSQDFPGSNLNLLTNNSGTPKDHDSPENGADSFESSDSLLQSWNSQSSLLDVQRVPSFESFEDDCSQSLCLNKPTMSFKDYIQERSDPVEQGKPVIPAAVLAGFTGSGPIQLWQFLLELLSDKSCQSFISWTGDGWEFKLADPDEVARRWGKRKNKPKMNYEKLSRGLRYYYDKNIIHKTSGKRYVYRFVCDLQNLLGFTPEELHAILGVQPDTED
The following applies: protein: recombinant; tags: N-terminal GST; dsDNA, one strand shown. A digest of the protocol: as §1

The target of assay [14] is T9, SPDEF (Homo sapiens, UniProt O95238 1-335).
T9 sequence: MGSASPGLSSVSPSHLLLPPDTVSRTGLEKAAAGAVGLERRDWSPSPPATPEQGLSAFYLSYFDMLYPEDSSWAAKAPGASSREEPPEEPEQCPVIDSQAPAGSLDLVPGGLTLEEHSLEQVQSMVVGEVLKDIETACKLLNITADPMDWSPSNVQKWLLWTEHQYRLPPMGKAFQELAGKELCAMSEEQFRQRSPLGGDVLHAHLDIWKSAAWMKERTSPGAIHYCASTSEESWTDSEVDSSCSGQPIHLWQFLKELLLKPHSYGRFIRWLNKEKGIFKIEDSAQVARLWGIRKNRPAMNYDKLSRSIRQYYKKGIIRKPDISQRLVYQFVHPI
The conditions noted are these: protein: recombinant; tags: N-terminal GST; dsDNA, one strand shown. In short, it runs like this: as §1

The target of assay [15] is T10, ETV7 (Homo sapiens, UniProt Q9Y603 1-341).
T10 sequence: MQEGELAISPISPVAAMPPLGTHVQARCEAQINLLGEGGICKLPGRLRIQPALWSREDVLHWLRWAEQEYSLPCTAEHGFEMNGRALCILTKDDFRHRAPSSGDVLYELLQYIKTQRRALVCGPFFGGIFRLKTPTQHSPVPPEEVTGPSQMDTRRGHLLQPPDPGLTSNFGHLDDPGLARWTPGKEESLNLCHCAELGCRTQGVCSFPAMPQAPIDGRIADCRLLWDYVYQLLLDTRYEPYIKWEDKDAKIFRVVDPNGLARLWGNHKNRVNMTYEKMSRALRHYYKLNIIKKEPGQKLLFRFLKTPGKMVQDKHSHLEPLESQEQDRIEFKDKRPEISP
The conditions noted are these: protein: recombinant; tags: N-terminal GST; dsDNA, one strand shown. A digest of the protocol:
as §1

Assay [16] has as its target T11, ELF5 (Homo sapiens, UniProt Q9UKW6-2 1-255).
T11 sequence: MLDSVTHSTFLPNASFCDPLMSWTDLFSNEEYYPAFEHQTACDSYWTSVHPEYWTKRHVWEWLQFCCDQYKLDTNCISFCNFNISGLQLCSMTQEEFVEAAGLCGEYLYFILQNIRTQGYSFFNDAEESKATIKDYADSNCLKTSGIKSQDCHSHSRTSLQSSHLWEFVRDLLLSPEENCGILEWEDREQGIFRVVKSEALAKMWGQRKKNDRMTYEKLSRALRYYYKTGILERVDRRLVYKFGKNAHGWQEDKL
The following applies: protein: recombinant; tags: N-terminal GST; dsDNA, one strand shown. In short, it runs like this: as §1

The target of assay [17] is T12, ETV3 (Homo sapiens, UniProt P41162-2 1-143).
T12 sequence: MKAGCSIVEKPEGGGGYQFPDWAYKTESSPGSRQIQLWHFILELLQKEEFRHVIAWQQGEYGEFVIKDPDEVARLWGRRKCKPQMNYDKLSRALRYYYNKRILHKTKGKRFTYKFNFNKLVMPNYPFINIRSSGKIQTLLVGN
The conditions noted are these: protein: recombinant; tags: N-terminal GST; dsDNA, one strand shown. A digest of the protocol:
as §1

Assay [18] concerns the target ETV6 (Homo sapiens, UniProt P41212 1-452). The conditions noted are these: protein: recombinant; tags: N-terminal GST; dsDNA, one strand shown. In short, it runs like this: as §1

ELF4, sequence (Q99607 whole entry): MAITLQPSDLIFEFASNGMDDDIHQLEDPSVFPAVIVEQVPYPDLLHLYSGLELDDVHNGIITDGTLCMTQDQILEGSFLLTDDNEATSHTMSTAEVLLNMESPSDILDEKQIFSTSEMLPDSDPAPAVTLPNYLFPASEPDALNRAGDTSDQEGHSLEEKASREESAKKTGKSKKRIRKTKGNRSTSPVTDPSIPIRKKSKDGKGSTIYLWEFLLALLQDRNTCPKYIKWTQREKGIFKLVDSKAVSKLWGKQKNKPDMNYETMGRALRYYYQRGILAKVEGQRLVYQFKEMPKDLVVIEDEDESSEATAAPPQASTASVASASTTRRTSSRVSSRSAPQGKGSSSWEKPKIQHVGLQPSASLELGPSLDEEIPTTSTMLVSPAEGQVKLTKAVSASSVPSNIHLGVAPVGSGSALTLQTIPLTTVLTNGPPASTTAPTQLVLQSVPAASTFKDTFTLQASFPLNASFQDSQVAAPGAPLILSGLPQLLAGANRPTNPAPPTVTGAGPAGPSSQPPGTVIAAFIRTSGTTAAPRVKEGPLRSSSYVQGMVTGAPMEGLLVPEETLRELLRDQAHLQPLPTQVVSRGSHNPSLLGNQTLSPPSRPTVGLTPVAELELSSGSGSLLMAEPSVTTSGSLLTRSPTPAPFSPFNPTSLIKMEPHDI
ETV5, sequence (P41161 whole entry): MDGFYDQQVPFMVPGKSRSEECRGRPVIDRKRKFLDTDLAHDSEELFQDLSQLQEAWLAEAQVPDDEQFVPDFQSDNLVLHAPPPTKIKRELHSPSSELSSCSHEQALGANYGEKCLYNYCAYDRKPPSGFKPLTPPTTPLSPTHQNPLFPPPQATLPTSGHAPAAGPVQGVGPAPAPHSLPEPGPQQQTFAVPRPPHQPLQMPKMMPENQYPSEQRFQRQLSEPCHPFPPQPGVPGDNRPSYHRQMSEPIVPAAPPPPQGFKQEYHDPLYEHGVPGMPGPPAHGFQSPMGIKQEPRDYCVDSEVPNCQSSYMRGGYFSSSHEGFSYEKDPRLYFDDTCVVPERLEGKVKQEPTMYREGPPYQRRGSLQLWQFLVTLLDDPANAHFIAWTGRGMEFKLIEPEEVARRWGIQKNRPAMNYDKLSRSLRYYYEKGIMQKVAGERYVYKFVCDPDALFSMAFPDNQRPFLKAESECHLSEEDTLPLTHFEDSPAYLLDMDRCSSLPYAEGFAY
ETV1, sequence (P50549 whole entry): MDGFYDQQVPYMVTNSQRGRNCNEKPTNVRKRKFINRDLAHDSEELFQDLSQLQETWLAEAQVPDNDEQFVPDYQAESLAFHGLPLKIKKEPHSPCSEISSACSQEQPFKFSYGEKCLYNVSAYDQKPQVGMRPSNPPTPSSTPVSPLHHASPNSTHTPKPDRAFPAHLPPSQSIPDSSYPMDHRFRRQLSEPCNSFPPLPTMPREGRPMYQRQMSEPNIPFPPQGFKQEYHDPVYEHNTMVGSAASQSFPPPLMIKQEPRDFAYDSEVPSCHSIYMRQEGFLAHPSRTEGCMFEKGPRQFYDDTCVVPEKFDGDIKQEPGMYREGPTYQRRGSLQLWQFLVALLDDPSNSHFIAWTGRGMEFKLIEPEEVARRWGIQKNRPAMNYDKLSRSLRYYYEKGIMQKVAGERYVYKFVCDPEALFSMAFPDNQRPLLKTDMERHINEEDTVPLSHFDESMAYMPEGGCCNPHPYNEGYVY
HSF1, sequence (Q00613 whole entry): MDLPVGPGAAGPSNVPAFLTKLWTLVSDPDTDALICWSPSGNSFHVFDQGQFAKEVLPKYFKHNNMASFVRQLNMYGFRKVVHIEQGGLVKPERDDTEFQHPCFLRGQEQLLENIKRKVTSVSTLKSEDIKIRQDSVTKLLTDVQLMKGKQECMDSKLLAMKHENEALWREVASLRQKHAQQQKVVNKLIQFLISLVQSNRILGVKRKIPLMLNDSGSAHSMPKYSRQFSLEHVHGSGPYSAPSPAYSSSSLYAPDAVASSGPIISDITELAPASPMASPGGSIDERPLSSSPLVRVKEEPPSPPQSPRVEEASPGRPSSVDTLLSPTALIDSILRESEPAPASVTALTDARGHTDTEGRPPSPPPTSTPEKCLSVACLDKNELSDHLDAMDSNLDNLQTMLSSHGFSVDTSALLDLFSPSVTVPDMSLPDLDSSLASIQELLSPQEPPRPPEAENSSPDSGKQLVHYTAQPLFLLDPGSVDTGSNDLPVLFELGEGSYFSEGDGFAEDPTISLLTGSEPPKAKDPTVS
CRX, sequence (O43186 whole entry): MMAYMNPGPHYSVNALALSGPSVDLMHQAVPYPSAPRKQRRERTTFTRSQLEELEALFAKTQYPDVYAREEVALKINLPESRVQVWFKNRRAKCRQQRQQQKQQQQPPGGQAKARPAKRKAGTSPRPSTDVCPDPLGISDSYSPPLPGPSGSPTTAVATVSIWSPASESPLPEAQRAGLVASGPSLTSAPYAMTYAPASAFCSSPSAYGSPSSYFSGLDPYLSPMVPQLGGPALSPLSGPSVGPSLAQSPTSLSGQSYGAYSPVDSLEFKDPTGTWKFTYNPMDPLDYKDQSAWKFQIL
ETV6, sequence (P41212 whole entry): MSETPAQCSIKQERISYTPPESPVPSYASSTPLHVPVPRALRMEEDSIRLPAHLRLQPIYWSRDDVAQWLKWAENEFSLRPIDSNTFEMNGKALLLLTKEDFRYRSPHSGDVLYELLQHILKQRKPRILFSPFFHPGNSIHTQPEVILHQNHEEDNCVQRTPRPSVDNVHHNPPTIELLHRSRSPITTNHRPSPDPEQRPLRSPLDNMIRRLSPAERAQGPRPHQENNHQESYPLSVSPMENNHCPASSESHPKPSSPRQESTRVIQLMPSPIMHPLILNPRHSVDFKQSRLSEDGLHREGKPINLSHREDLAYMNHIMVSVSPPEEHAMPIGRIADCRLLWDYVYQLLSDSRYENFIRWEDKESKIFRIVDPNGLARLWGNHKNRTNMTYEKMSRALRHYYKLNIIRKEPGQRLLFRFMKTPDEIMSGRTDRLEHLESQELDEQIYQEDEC

Consider TAGTAC, for which the binding signal was 1.16 fold enrichment (6-mer frequency, TF over GST control) in assay [1]; 1.14 fold enrichment (6-mer frequency, TF over GST control) in assay [2]; 1.25 fold enrichment (6-mer frequency, TF over GST control) in assay [3]; 1.27 fold enrichment (6-mer frequency, TF over GST control) in assay [4]; 1.15 fold enrichment (6-mer frequency, TF over GST control) in assay [5]; 1.16 fold enrichment (6-mer frequency, TF over GST control) in assay [6]. In addition, the binding signal in assay [7] was 1.06 fold enrichment (6-mer frequency, TF over GST control); in assay [8] it was 1.14 fold enrichment (6-mer frequency, TF over GST control); in assay [9], 1.29 fold enrichment (6-mer frequency, TF over GST control); in assay [10], 1.14 fold enrichment (6-mer frequency, TF over GST control); in [11], 1.13 fold enrichment (6-mer frequency, TF over GST control); in [12] it was 1.1 fold enrichment (6-mer frequency, TF over GST control). Also, the binding signal in assay [13] is 1.17 fold enrichment (6-mer frequency, TF over GST control); in assay [14], 1.14 fold enrichment (6-mer frequency, TF over GST control); in assay [15], 1.17 fold enrichment (6-mer frequency, TF over GST control); in assay [16], 1.17 fold enrichment (6-mer frequency, TF over GST control); in assay [17], 1.27 fold enrichment (6-mer frequency, TF over GST control); in assay [18] it was 1.22 fold enrichment (6-mer frequency, TF over GST control).

The record behind these values is article PMC7862700, “An all-to-all approach to the identification of sequence-specific readers for epigenetic DNA modifications on cytosine”.
